Drawing on PubChem BioAssay, this text covers z-score and composite z-score for 4 molecules.

Test [1] is described as follows: optical density shifts of acrAB sulA E. coli – strain DRC41, OD650, 48 h, E. coli filamentation inducer project, primary screen (AID 1152).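 Also: E. coli MC1000 strain DRC41 lacking acrAB efflux pump and sulA.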 The conditions noted are these: higher = more signal, called active from +8 up or from −8 down.
Test [2] is described as follows: probe aLefty1 binding on compound microarray – biochemical, small-molecule microarray, 635/667 nm fluorescence, primary screen (AID 1153).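 Also: score merges spot fluorescence with signal-to-noise ratio from the scanned slide images.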 The following applies: higher = more signal.
A short description of test [3]: plasmodial surface anion channel blockers, osmotic lysis – cell-based, P. falciparum Indochina, OD700, 1 h, primary screen (AID 1154). The following applies: P. falciparum Indochina infected RBC osmotic lysis, higher = more signal, called active from +8 up or from −8 down.
The nature of test [4]: plasmodial surface anion channel blockers, osmotic lysis – cell-based, P. falciparum Indochina, OD700, 2 h, primary screen (AID 1155).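 Also: lysis reports solute entry through the parasite surface anion channel PSAC.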 The conditions noted are these: P. falciparum Indochina infected erythrocytes, higher = more signal, called active from +8 up or from −8 down.
The nature of test [5]: changes in parasitized red cell lysis, either direction – P. falciparum Indochina, OD700, 3 h, PSAC antagonist project, primary screen (AID 1156). The following applies: P. falciparum-infected erythrocytes, osmotic lysis, higher = more signal, called active from +8 up or from −8 down.
Test [6] in a line: plasmodial surface anion channel blockers, osmotic lysis – cell-based, P. falciparum Indochina, OD700, 18 h, primary screen (AID 1157). The following applies: P. falciparum Indochina infected erythrocytes, osmotic lysis OD700, 18 h; higher = more signal, called active from +8 up or from −8 down.
A short description of test [7]: S6 kinase pathway phospho-S6 level changes – cell-based, A549, cytoblot, luminescence, serum-stimulated, primary screen (AID 1158).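 Also: serum-stimulated A549 lung adenocarcinoma cells; signal is phosphorylated S6 detected by cytoblot immunostaining with HRP secondary.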 The following applies: 5 h, higher = more signal.
Test [8] has as its target NADPH oxidase 2 (Homo sapiens) (UniProt P04839). Kind of test: compounds shifting NOX2 Amplex Red fluorescence – cell-based, HEK293-NOX2, PMA-stimulated, NOX inhibitor project, primary screen (AID 1159). Also: test concentration not given here. The following applies: 45 min, higher = more signal, called active from +8 up or from −8 down.
The target of test [9] is NADPH oxidase 4 (Homo sapiens) (UniProt Q9NPH5). Kind of test: compounds shifting NOX4 Amplex Red fluorescence – cell-based, HEK293-NOX4, tetracycline-induced, NOX inhibitor project, primary screen (AID 1160). The following applies: HEK293-NOX4, Amplex Red H2O2 fluorescence, 45 min; higher = more signal, called active from +8 up or from −8 down.
Chain of NADPH oxidase 4 (Homo sapiens) (Q9NPH5 whole entry, looked up): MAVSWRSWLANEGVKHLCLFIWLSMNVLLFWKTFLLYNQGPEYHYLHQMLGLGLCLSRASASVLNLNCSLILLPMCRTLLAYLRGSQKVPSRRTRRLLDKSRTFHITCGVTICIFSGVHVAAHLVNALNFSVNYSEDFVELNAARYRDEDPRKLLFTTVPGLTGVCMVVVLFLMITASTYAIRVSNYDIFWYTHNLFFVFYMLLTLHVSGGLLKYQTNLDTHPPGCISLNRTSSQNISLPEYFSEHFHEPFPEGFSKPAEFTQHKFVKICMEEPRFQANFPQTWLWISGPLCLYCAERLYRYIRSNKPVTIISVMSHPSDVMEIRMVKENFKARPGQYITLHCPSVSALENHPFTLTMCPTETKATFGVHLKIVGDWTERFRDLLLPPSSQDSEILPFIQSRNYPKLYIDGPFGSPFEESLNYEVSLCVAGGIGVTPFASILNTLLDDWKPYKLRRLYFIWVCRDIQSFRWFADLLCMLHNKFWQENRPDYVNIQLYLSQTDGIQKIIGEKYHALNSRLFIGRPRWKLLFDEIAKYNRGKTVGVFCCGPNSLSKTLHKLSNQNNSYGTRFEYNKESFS
For test [10], the target named is NADPH oxidase 5 (Homo sapiens) (UniProt Q96PH1). The experiment in a line: compounds shifting NOX5 Amplex Red fluorescence – cell-based, HEK293-NOX5, NOX inhibitor project, primary screen (AID 1161). The following applies: HEK293-NOX5, ionomycin, 45 min, higher = more signal.
Chain of NADPH oxidase 5 (Homo sapiens) (Q96PH1 whole entry, looked up): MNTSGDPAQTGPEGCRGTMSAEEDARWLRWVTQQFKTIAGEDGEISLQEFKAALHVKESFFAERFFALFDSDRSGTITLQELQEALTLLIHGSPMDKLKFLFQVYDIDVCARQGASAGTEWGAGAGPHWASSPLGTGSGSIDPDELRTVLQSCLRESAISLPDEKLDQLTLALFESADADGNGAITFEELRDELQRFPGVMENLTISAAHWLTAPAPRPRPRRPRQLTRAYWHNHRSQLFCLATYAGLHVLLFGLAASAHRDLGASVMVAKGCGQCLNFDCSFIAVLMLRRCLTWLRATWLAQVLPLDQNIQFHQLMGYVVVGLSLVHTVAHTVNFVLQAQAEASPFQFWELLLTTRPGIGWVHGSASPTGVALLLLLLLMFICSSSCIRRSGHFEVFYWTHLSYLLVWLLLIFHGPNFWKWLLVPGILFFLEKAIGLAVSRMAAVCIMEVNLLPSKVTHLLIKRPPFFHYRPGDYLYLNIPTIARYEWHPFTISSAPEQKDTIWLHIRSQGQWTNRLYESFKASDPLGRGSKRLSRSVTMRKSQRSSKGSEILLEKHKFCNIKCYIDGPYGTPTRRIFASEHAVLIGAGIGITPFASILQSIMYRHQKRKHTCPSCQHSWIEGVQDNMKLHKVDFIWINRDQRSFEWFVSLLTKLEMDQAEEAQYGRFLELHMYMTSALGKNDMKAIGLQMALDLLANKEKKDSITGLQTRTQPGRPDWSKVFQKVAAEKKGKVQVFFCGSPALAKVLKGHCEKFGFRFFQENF
Test [11] can be described thus: compound effects on lung adenocarcinoma cell viability – A549, calcein-AM fluorescence, 48 h, basal, profiling panel (AID 1162). Also: test concentration not given here. The conditions noted are these: higher = more signal.
Test [12] can be described thus: compound effects on differentiated 3T3-L1 adipocyte viability – cell-based, 3T3-L1 adipocytes, calcein-AM fluorescence, 48 h, basal, profiling panel (AID 1163). Also: test concentration not given here. The following applies: 3T3-L1 adipocytes viability, higher = more signal.
The nature of test [13]: compound effects on hepatocellular carcinoma cell viability – HepG2, calcein-AM fluorescence, 48 h, basal, profiling panel (AID 1164). Also: test concentration not given here. The following applies: higher = more signal.
Test [14] is described as follows: compound effects on multiple myeloma cell viability – MM1S, calcein-AM fluorescence, 48 h, basal, profiling panel (AID 1165).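 Also: viability of MM1S multiple myeloma cells under basal unstimulated conditions; test concentration not given here.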 The following applies: higher = more signal.
Test [15] can be described thus: calcein-AM signal in unstimulated myeloma cells – cell-based, calcein-AM fluorescence, 48 h, PK04 Diversity Set, profiling panel (AID 1166).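 Also: cells grown under basal conditions without added stimulus; test concentration not given here.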 The following applies: RPMI8226 myeloma viability, higher = more signal.
Test [16] is described as follows: JC-1 mitochondrial signal, unstimulated HepG2 cells – cell-based, JC-1 fluorescence, 24 h, 100 nL compound, profiling panel (AID 1167). Also: test concentration not given here. The following applies: HepG2 mitochondrial potential, higher = more signal.
Test [17] can be described thus: JC-1 mitochondrial signal, unstimulated adipocytes – cell-based, JC-1 fluorescence, 3T3-L1 adipocytes, 24 h, 100 nL compound, profiling panel (AID 1168). Also: test concentration not given here. The conditions noted are these: JC-1 mitochondrial fluorescence, higher = more signal, called active from +8 up or from −8 down.
The nature of test [18]: JC-1 mitochondrial signal, unstimulated myeloma cells – cell-based, JC-1 fluorescence, RPMI8226, 24 h, 100 nL compound, profiling panel (AID 1169). Also: test concentration not given here. The conditions noted are these: JC-1 mitochondrial potential fluorescence, higher = more signal.
A short description of test [19]: JC-1 mitochondrial signal, unstimulated MM1S myeloma – cell-based, JC-1 fluorescence, 24 h, 100 nL compound, profiling panel (AID 1170). Also: test concentration not given here. The following applies: MM1S mitochondrial potential, higher = more signal.
The nature of test [20]: resazurin metabolic signal in A549 cells – cell-based, resazurin fluorescence, 24 h, PK04 Diversity Set, profiling panel (AID 1171). Also: test concentration not given here. The conditions noted are these: A549 viability, higher = more signal, called active from +8 up or from −8 down. On the technique in general: The colour change of resazurin is a common sign of viable cells or microbes.

Molecules are shown by their SMILES. Active and inactive are the calls of the source.

Chain of NADPH oxidase 2 (Homo sapiens) (P04839 whole entry, looked up): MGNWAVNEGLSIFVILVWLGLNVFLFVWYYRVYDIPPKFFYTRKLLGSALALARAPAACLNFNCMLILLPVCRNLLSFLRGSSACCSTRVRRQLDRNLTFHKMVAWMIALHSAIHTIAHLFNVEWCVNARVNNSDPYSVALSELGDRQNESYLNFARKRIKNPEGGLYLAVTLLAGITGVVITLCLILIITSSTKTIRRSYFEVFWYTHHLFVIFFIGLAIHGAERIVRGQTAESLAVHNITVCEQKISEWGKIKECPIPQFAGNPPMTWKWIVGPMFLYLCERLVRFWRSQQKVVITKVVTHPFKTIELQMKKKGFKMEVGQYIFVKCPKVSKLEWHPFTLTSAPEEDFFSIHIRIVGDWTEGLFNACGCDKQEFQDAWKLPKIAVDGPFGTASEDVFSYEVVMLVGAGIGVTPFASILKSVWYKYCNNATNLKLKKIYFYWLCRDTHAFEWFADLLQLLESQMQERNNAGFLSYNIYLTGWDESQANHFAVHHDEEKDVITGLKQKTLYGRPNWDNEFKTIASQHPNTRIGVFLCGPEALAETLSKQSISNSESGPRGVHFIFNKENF

`CN(C)C(=O)[C@]1(Cc2ccccc2)N=C(c2ccc(OCCCO)cc2)O[C@@H]1c1ccccc1`: the z-score in test [1] is -0.855 (inactive); in test [3], 28.8 (active); in test [4] it was 23.9 (active); in test [5] it was -0.0356 (inactive); in test [6] it was 2.51 (inactive); in test [7], -0.0744. For the same molecule, the z-score is 0.945 (inactive) in test [8]; -0.372 (inactive) in test [9]; -1.73 in test [10]; -0.092 in test [11]; -0.577 in test [12]; 0.846 in test [13]. Besides, the z-score in test [14] is -0.864; in test [15], -1; in test [16], 0.0944; in test [17], 0.193 (inactive); in [18], -1.11; in test [19], -0.192. In test [20], the z-score was 0.747 (inactive). The composite z-score in test [2] is -0.13.
On to `CN1C(=O)C2C=CC(C(O)c3ccc(-c4ccccc4)s3)N(Nc3ccccc3)C2C1=O` (stereo not given), for which the z-score in [1] was -1.06 (inactive); in test [3], 2.55 (inactive); in test [4], 1.05 (inactive); in test [5] it was 0.156 (inactive); in [6], 1.29 (inactive); in test [7] it was -0.857. Moreover, the z-score in [8] was -1.21 (inactive); in test [9], -4.15 (inactive); in test [10], -1.81; in [11], -0.485; in [12] it was -1.2; in [13] it was -0.99. The z-score in [14] is -0.467; in test [15] it was -1.64; in test [16] it was -1.44; in test [17] it was -0.896 (inactive); in test [18], -0.364; in test [19], -0.138. In [20], the z-score was -0.086 (inactive). In addition, in test [2], the composite z-score came to 0.612.
Regarding `C=C(CCCC)/C(=C/C[C@H](OC(C)=O)c1cccc(OCCO)c1)c1cc(C(=O)OC)ccc1OC`, the z-score in test [1] was 1.19 (inactive); in [3], 21 (active); in test [4], 3.75 (inactive); in test [5], 2.43 (inactive); in test [6], 1.21 (inactive); in test [7] it was -0.377. Moreover, the z-score was 1.39 (inactive) in [8]; 1.02 (inactive) in [9]; -0.963 in test [10]; 2.28 in [11]; 0.477 in test [12]; 0.651 in test [13]. Moreover, the z-score in [14] was -0.965; in [15], -2.14; in test [16] it was 2.19; in test [17], 0.18 (inactive); in test [18], -0.111; in test [19], 0.309. For the same molecule, in test [20], the z-score is 2.7 (inactive). In addition, the composite z-score in test [2] is -0.007.
In the case of `CC(C)C[C@@H]1NC(=O)[C@@H]2C[C@H](C(=O)NCCCC[N+](C)(C)C)[C@H](c3ccc(O)cc3)N2C1=O`, the z-score in test [1] is -0.04 (inactive); in [3], 1.32 (inactive); in [4], 0.281 (inactive); in test [5] it was -0.0501 (inactive); in test [6], 0.449 (inactive); in [7] it was 0.145. The z-score in test [8] was -2.33 (inactive); in [9] it was -1.4 (inactive); in test [10] it was -2.19; in test [11], 0.127; in [12] it was -0.302; in test [13] it was -0.698. Also, the z-score is -0.104 in test [14]; -0.427 in test [15]; -0.65 in [16]; -0.341 (inactive) in [17]; 0.496 in test [18]; -0.548 in test [19]. The z-score in [20] is -1.18 (inactive). The composite z-score in [2] is -0.0145.
